{"source": "paper PMC7826789", "about": "(International Journal of Molecular Sciences, 2021)"}
{"tested_on": "RAF1"}
{"smiles": "CCCS(=O)(=O)Nc1ccc(F)c(-n2cc(-c3cncc(OC)c3)nn2)c1F", "note": "[BI00865461]", "Kinases covered": "RAF1"}
{"smiles": "CN(C)CCOc1ccc(-c2nc(-c3ccc4c(c3)CC/C4=N\\O)c(-c3ccncc3)[nH]2)cc1", "note": "[SB-590885]", "Kinases covered": "RAF1"}
{"smiles": "O=C1Nc2ccc(C(=O)c3ccco3)cc2C1=Cc1cc(Cl)c(O)c(Cl)c1", "note": "[GW406108X]", "Kinases covered": "RAF1"}
{"tested_on": "RET"}
{"smiles": "COc1cc2c(cc1OC)C(=C(Nc1ccccc1)c1cccc(CN)c1)C(=O)N2", "note": "[BIBF0846CL]", "Kinases covered": "RET"}
{"smiles": "Cl.O=C(Nc1ccc(Oc2ccc3[nH]c(NC(=O)c4ccccc4)nc3c2)cc1)Nc1cc(C(F)(F)F)ccc1F", "note": "[GW709042A]", "Kinases covered": "RET"}
{"smiles": "COc1cc2ncnc(Nc3cccc(Cl)c3F)c2cc1O[C@H]1CC[C@H]([C@@H]2NCCNC2=O)CC1", "note": "[BI00133844]", "Kinases covered": "RET"}
